Several values for one entry are separate records, joined by “and”; a condition that tells them apart may be missing. Equal values may be shown once. Hit rate of the full screen: of about 73,000 compounds, about 1,800 (2.5%) were called active. About 13% were inconclusive and are not listed. The list comes from a sample in which actives are over-represented; it also holds similar structures and randomly drawn compounds. Entries that show only a call come without a potency. A number with no mark means an inactive call. Calls come from the whole dose curve; as a rule, active = well fitted activation curve with a large enough effect; inconclusive = small, poorly fitted or top-dose-only effect; inactive = no such curve, though single readings can be large or run the other way.
Test: qHTS Assay for Agonists of the Thyroid Stimulating Hormone Receptor: Activators of Intracellular cAMP Concentrations in Parental HEK 293; note: nearly all actives have a fitted effect of over 55% in size
Conditions: parental HEK293 CNG cAMP sensor, membrane potential fluorescence; series mostly up to 57.1 µM
In short: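 Counterscreen for endogenous-receptor signalling: CNG-channel HEK 293 cells report cAMP rise by membrane depolarization. After 60 min dye equilibration with 100 uM RO 20-1724, compounds incubated 30 min before bottom-read fluorescence at 590 nm.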
For `O=C(c1csnn1)N1CCC[C@@]2(CCN(Cc3nccs3)C2)C1`, the Potency was 3.98 µM (active). In the case of `CCOC(=O)C(C(=O)OCC)C(C#N)c1ccccc1` (stereo not drawn), the Potency is reported as “inactive”. In the case of `CN(C(=O)c1ccccn1)c1nnc(-c2ccccn2)s1`, the Potency is reported as “inactive”. For `COc1ccc(C(=O)N2CCC3(CCCN(C(c4ccccc4)c4ccccc4)C3)CC2)cc1`, the Potency was “inactive”. In the case of `Cc1ccc(N2CCN(c3ccc(C)cc3)C2c2ccccn2)cc1`, the Potency is reported as “inactive”. For `Cc1c2c(nc3ccccc13)-c1cccc(=O)n1C2`, the Potency was “inactive”. In the case of `C[C@@H](C(=O)Nc1ccc2ccccc2c1)[C@@H]1C[C@@]1(C)[C@@H](NC(=O)c1cccnc1)c1ccccc1`, the Potency is reported as “inactive”. Work on `COC(=O)CSC1=C(C#N)C(c2ccccc2OC)C(C(=O)OC)C(=O)N1` (stereo not drawn) yielded an activation of -3.31% [at 11.4 µM]. For `COc1ccc(CC(=O)Nc2c3c(nn2-c2cccc(Cl)c2)CS(=O)C3)cc1` (stereo not drawn), the Potency was “inactive”. With `O=NO` the Potency was “inactive”. With `CCCCn1c(SCC(=O)NCC2CCCO2)nc2ccc(N3CCOCC3)cc2c1=O` (stereo not drawn) the Potency was “inactive”. For `CC(C)(C)c1cc(CN2CCN(CCC#N)CC2)cc(C(C)(C)C)c1O`, the Potency was 7.94 µM (active). For `COc1ccc(OC)c(C(=O)c2coc3ccc(O)c(CN4CCOCC4)c23)c1`, the Potency was “inactive”. In the case of `CC(C)(C)c1ccc(OC2C=CC(C#Cc3ccccc3)OC2CO)cc1` (stereo not drawn), the activation is reported as 12.6% [at 11.4 µM]. In the case of `Cc1cccc2cc(CN(Cc3ccc4c(c3)OCO4)Cc3nnnn3C3CCCC3)c(=O)[nH]c12`, the Potency is reported as 31.6 µM (active). With `COc1ccc(CCNC(=O)CSc2nc(C)nc3c2oc2ccccc23)cc1OC` the Potency was “inactive”. With `O=C(CSc1nnc(-c2ccccc2)o1)N1CCOCC1` the Potency was “inactive”. For `N#CC1=C(SCc2ccccc2)NC(=O)C(C#N)C12CCCC2` (stereo not drawn), the Potency was 31.6 µM (active). For `Cn1nnnc1SCC(=O)N1CCN(Cc2ccccc2)CC1`, the Potency was “inactive”. In the case of `CCCOc1ccc2c3c(c(=O)oc2c1OCCC)CCC3`, the Potency is reported as 3.16 µM (active). With `COc1ccc(C)c(Cn2c(-c3nonc3N)nc3ccccc32)c1` the Potency was 25.1 µM (active). With `CCOC(=O)N1CCN(C(=O)C2CCN(c3ncnc4c3sc3cccc(F)c34)CC2)CC1` the Potency was “inactive”. For `COCCn1c(SCC(=O)Nc2cc(Cl)ccc2OC)nc2c(c1=O)SC(C)C2` (stereo not drawn), the Potency was “inactive”. For `Cc1nc2cnc(N3CCN(C)CC3)nc2n(C[C@H]2CCCO2)c1=O`, the Potency was “inactive”. For `Cn1c(/C(C#N)=C2/CCCCCN2)nc2ccccc21`, the Potency was “inactive”. In the case of `Cc1ccc2c(c1)c1ncn(CCC3=CCCCC3)c(=O)c1n2C`, the Potency is reported as “inactive”. With `CN1CCC(CNC(=O)c2ccc(-n3c(=O)c(=O)[nH]c4ccccc43)cc2)CC1` the Potency was “inactive”. In the case of `Cc1cccc(OCc2nnc(SCn3nnc4ccccc4c3=O)o2)c1`, the Potency is reported as 25.1 µM (active). For `O=c1c2ccccc2nnn1CSc1nc2sc3c(c2c(=O)n1CC1CCCO1)CCC3` (stereo not drawn), the Potency was “inactive”. In the case of `CCc1ccc(NC(=O)CSc2nc3ccccc3c(=O)n2CCN2CCOCC2)cc1`, the Potency is reported as 31.6 µM (active). With `COCCn1c(CN2CCC(Cc3ccccc3)CC2)nc2c1c(=O)n(C)c(=O)n2C` the Potency was “inactive”. With `c1ccc(-c2cc(-c3nnc4sc(-c5ccccn5)nn34)[nH]n2)cc1` the Potency was 25.1 µM (active). In the case of `O=C(Nc1ccc(S(=O)(=O)N2CCCCC2)cc1)c1cnccn1`, the Potency is reported as “inactive”. In the case of `Cc1ccc(C(=O)CSc2nc3ccccc3c(=O)n2N)o1`, the Potency is reported as “inactive”. In the case of `Cc1ccc(Cn2c(C)nc3c(c2=O)c2nc4ccccc4nc2n3Cc2ccco2)cc1`, the Potency is reported as “inactive”. With `O=C(Nc1ccccc1N1CCN(C(=O)c2ccccc2)CC1)c1ccc2c(c1)OCO2` the Potency was “inactive”. For `CCOC(=O)C1CCN(C(c2cc3cc(C)cc(C)c3[nH]c2=O)c2nnnn2C2CCCCC2)CC1` (stereo not drawn), the Potency was “inactive”. In the case of `COCCNC(=O)C(c1ccc(C)o1)N(Cc1cccs1)C(=O)c1snc(C(N)=O)c1N` (stereo not drawn), the Potency is reported as “inactive”. For `CC(C)CN1CCc2nc(-c3ccccc3)c3c(c2C1)COC(C)C3` (stereo not drawn), the activation was -2.08% [at 11.4 µM]. `C#CCC(C(=O)OC)(C(=O)OC)C(C[N+](=O)[O-])c1ccccc1` (stereo not drawn) gave an activation of -0.955% [at 11.4 µM]. For `O=C(CSc1nnc(-c2cccnc2)n1Cc1ccco1)c1ccc(Cl)cc1`, the Potency was “inactive”. With `Cc1ccc(S(=O)(=O)N2CC(=O)Nc3ccccc32)cc1C` the activation was -6.15% [at 11.4 µM]. For `COc1ccc(NC(=O)CCNC(=O)Cn2ccc3ccccc3c2=O)c(OC)c1`, the Potency was “inactive”. For `CCc1ccc(-c2nnn(Cc3nn[nH]n3)n2)cc1`, the Potency was “inactive”. Work on `CO[C@H]1COC(=O)[C@@H](C)NC(=O)C/C=C\[C@@H](C)[C@H](OC)COC(=O)C/C=C\[C@@H]1C` yielded an activation of 2.45% [at 11.4 µM]. In the case of `O=C(OCC(COC(=O)c1ccccc1)(COC(=O)c1ccccc1)COC(=O)c1ccccc1)c1ccccc1`, the Potency is reported as “inactive”. In the case of `COc1ccc(N2CCN(C3CC(=O)N(c4ccc5c(c4)OCCO5)C3=O)CC2)cc1` (stereo not drawn), the Potency is reported as “inactive”. With `COc1cccc([C@H]2Oc3ccc(OC)cc3/C(=N\OCC[C@@H]3C=C[C@H](OC(C)=O)[C@H](COC(C)=O)O3)[C@@H]2O)c1` the activation was 1.81% [at 11.4 µM]. In the case of `CCOC(=O)[C@]1(C(/C=C/c2ccco2)NC(=O)OC)CCCC1=O` (stereo partly drawn), the activation is reported as 0.322% [at 11.4 µM]. For `COc1ccc(C(=O)NC(=O)CSc2nnc(-c3ccco3)n2-c2ccccc2)cc1`, the Potency was “inactive”. For `CCOC(=O)C1CCN(C(=O)Cn2cc(C#N)c3ccccc32)CC1`, the Potency was “inactive”. In the case of `COc1ccc(C(=O)N2CCC3(CC2)CCN(c2ccccn2)CC3)cc1`, the Potency is reported as “inactive”. `COC(=O)[C@@H]1CC[C@H](C)[C@@H](c2ccc(C)cc2)N1C(=O)c1ccc(/C=N\OC[C@@H](O)COCc2ccco2)cc1` gave an activation of 44.4% [at 11.4 µM]. In the case of `Fc1ccc(-c2nnc3sc(-c4ccc5c(c4)OCO5)nn23)cc1`, the Potency is reported as “inactive”. With `CCc1ccc(NC(=O)CSc2nnc(-c3cnccn3)n2Cc2ccco2)cc1` the Potency was “inactive”. For `O=C(c1cccc(F)c1)N1CCC2(CCCN(Cc3ccncc3)C2)CC1`, the Potency was “inactive”. For `CCCCCCCCCCCC(=O)O[C@H](CC(=O)O)C[N+](C)(C)C`, the Potency was “inactive”. For `Cc1noc(C)c1CSc1nc2cc(S(=O)(=O)N3CCOCC3)ccc2o1`, the Potency was “inactive”. In the case of `CC(C)C(NC(=O)OCc1ccccc1)C(=O)OCC(=O)N1C(C)CCCC1C` (stereo not drawn), the Potency is reported as “inactive”. For `CC(=O)Nc1nonc1-c1nc2ccccc2n1Cc1ccccn1`, the Potency was “inactive”. For `CCC/C=C(\CCC)C(NC(=O)Cc1ccccc1)c1ccc(C(=O)OC)cc1` (stereo not drawn), the Potency was 15.8 µM (active). In the case of `O=C(CSc1nnc(-c2cccs2)n1Cc1ccco1)c1ccc2c(c1)OCO2`, the Potency is reported as 31.6 µM (active). For `O=C(c1cc(C(F)(F)F)cc(C(F)(F)F)c1)N1CCC2(CCCN(Cc3ccncc3)C2)CC1`, the Potency was “inactive”. In the case of `Cc1cc(NC(=O)Cn2nc(C(F)(F)F)c3c2CCCC3)no1`, the Potency is reported as “inactive”. For `Cc1nn(Cc2ccccc2)c(Cl)c1C(=O)OC1CCOC1=O` (stereo not drawn), the Potency was “inactive”. For `COC(=O)C1=C(C)N(Cc2ccccc2)C2=C3C(=O)N(c4ccccc4)C(=O)C3[C@@](O)(C(=O)OC)C(=O)N2C1c1ccccc1` (stereo partly drawn), the activation was 9.18% [at 11.4 µM] and 2.67% [at 11.4 µM]. In the case of `Cc1ccc(C(c2nnnn2C(C)(C)C)N2CCc3ccccc3C2)cc1` (stereo not drawn), the Potency is reported as “inactive”. In the case of `CC12CCC(C(=O)N3CCN(c4ncccn4)CC3)(c3nc4ccccc4nc31)C2(C)C` (stereo not drawn), the Potency is reported as “inactive”. With `CCCC(=O)Nc1ccccc1N1CCN(C(=O)c2ccccc2)CC1` the Potency was 15.8 µM (active). For `Cc1cc(C)nc(N2CCN(c3ncnc4c3oc3ccccc34)CC2)n1`, the Potency was “inactive”. `Cc1cc(C)cc(C#CC2C=CC(Oc3ccc(C4CCCC4)cc3)C(CO)O2)c1` (stereo not drawn) gave an activation of 16.7% [at 11.4 µM]. In the case of `COc1cccc([C@H](O)Cn2cc(-c3ccc(CON=C(C)C)cc3)nn2)c1`, the activation is reported as 14.1% [at 11.4 µM]. In the case of `O=C(NCCc1ccc2c(c1)OCCO2)c1cc2ccccc2o1`, the Potency is reported as 25.1 µM (active). In the case of `Cc1cccc(-n2ncc3c(N4CCc5ccccc54)ncnc32)c1`, the Potency is reported as “inactive”. Work on `CCOc1cc(/C=N/O)cc(Br)c1OC` yielded an activation of 15% [at 11.4 µM]. In the case of `CCn1c(CNc2ccc(OC)cc2)nnc1SCC(=O)c1ccc(OC)cc1`, the Potency is reported as “inactive”. With `CCc1cccc(C)c1NC(=O)CSc1nnc(-c2ccco2)n1N` the Potency was “inactive”. In the case of `COc1ccc(CCNC(=O)c2cc3sccc3n2C)cc1OC`, the Potency is reported as “inactive”. For `COc1ccccc1N(C(=O)Cn1nnc2ccccc21)C(C(=O)NCc1ccco1)c1ccc(C)o1` (stereo not drawn), the Potency was 3.98 µM (active). In the case of `COCCNc1nc(-n2nc(C)cc2C)nc2sc3c(c12)CCCC3`, the Potency is reported as 15.8 µM (active). In the case of `N#Cc1nc(COc2ccc(Cl)cc2)oc1N1CCCC1`, the Potency is reported as 15.8 µM (active). For `CCC(=O)c1cc2c(cc1NC(=O)c1cccs1)OCCO2`, the Potency was “inactive”. With `CC(C)[C@H](CO)Nc1nc(Nc2cc(N)cc(Cl)c2)c2ncn(C(C)C)c2n1` the Potency was “inactive”. In the case of `Fc1ccc(-c2nnc(CSc3nnc(-c4ccc5c(c4)OCO5)o3)o2)cc1`, the Potency is reported as 25.1 µM (active). For `CC(Cc1ccccc1)C(=O)N(C)Cc1ccccc1` (stereo not drawn), the Potency was “inactive”. With `COc1ccc(N2C(=O)CCC(C(=O)N(C)C3CCCCC3)C2c2ccc(OC)c(OC)c2)cc1` (stereo not drawn) the Potency was “inactive”. With `CC(=O)N1CCN(c2ccc(NCc3ccc(C(C)C)cc3)cc2)CC1` the Potency was 3.98 µM (active). For `CCOC(=O)CSc1nnc(-c2cccc(Br)c2)o1`, the Potency was “inactive”. With `COc1ccc(C2C3=C(OC(C)=O)c4ccccc4C3=Nc3c2c(=O)n(C)c(=O)n3C)cc1` (stereo not drawn) the Potency was 10 µM (active). With `O=C1c2ccccc2C(O)N1Cc1ccccc1Cl` (stereo not drawn) the Potency was “inactive”. In the case of `O=S(=O)(NCC1CCCO1)c1ccc2ccccc2c1` (stereo not drawn), the Potency is reported as “inactive”. With `COc1cc(Cl)c(C)cc1NC(=O)CSc1nnc(-c2cccnc2)n1Cc1ccco1` the Potency was “inactive”. For `CCCN(CCC)C(=O)C1c2ccccc2Oc2ccccc21`, the Potency was 12.6 µM (active).

Source: PubChem BioAssay AID938 (National Center for Advancing Translational Sciences (NCATS), 2007)
Potency is the fitted concentration of half-maximal effect.
